Screening data from PubChem BioAssay.
Most compounds without a hit are left out; they make up all but 6% or so of the library.
D1 ag = agonists of human D1 dopamine receptor. 360,000 tested, 1% active. AID 504660. HEK293 T-REx D1 cells, calcium flux, agonist mode. activation, % at 2 µM; in the data active = activation above about 30%; also: 0% is about no effect
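Inducible HEK293 T-REx D1 cells, force-coupled to calcium signalling, were plated at 4000 cells/well with tetracycline and held overnight at 30 C. After no-wash calcium dye loading, compound-evoked calcium rise over 180 s flagged agonists.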
DRD3 antagonist = antagonists of human D3 dopamine receptor. 360,000 tested, 2.5% active. D3R cells, DiscoveRx beta-arrestin luminescence, antagonist mode; stronger effect = lower value. P35462. AID 652054. max response, negative = inhibition, %; in the data active = max response below about -50%; inconclusive = no clear call, values can overlap the other calls; also: % is scaled to controls: 0 for no effect and ±100 for the full control effect
Target sequence (P35462 whole entry, looked up): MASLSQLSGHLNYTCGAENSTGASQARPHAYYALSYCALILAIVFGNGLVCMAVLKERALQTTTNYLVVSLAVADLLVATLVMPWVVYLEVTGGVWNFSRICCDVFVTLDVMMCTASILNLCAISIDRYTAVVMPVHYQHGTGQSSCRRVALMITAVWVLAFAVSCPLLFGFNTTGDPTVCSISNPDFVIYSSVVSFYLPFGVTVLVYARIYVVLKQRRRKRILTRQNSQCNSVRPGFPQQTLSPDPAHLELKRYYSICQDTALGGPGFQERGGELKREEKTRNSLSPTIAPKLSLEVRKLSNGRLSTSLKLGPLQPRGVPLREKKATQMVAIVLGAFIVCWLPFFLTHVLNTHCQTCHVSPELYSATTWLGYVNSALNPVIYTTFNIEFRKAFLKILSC
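Cells expressing the human receptor were seeded at 1500 cells/well, incubated overnight at 37 degrees C in 5% CO2, then exposed to library compounds with dopamine controls for 90 minutes at 37 degrees C before luminescent detection.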
DRD3 agonist = D3 dopamine receptor (human) agonism; 410,000 tested, 0.58% active; P35462; D3R DiscoveRx beta-arrestin cells, luminescence, 90 min; max activation, %; in the data active = max activation above about 30%; also: 0% is about no effect
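Agonist-mode cell screen: cells plated at 1500/well and incubated overnight at 37 °C, then exposed to library compounds for 90 min at 37 °C. Detection reagent was added for 30–60 min at room temperature, and luminescence was read.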
D1 antagonist = human D1 dopamine receptor antagonism; activity change, negative = inhibition, % at 10 µM; HEK293 TREx D1 cells, calcium flux, dopamine EC80; stronger effect = lower value; 360,000 tested, 3.2% active; in the data active = activity change below about -30%; also: % is scaled to controls: 0 for no effect and ±100 for the full control effect
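Allosteric or orthosteric antagonism assessed as attenuation of the calcium response to EC80 dopamine, added 180 s after compound, in induced HEK293 Trex D1 cells loaded with no-wash calcium dye.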
D1 potentiator = enhances dopamine response at the human D1 receptor | P21728 | HEK293 TREx D1 cells, calcium flux, dopamine EC20 potentiation | potentiation, % at 10 µM | 360,000 tested, 0.036% active | AID 504651; in the data active = potentiation above about 30%; also: 0% is about no effect
* = called active by the depositor.

For CC1CCN(S(=O)(=O)c2ccc3c(c2)c(=O)c(C(=O)N2CCN(c4cccc(Cl)c4)CC2)cn3C)CC1 the results were D1 ag 2, DRD3 agonist -5, D1 antagonist -11 and D1 potentiator 4.
For COc1ccc(C2=NN(C(N)=S)C(c3ccccc3)C2)cc1 (centres undefined) the results were D1 ag 5, DRD3 antagonist -3, DRD3 agonist -1, D1 antagonist -30* and D1 potentiator 1.
For COCCCNC(=S)NC1CC2CCCC(C1)N2Cc1ccco1 (centres undefined) the results were D1 ag 0, DRD3 antagonist -150*, DRD3 agonist -14, D1 antagonist -11 and D1 potentiator -8.
`Cc1ccc(CNC(=O)c2cnn(-c3cccc(C)c3)c2C2CCN(C(=O)OC(C)(C)C)CC2)cc1` gave D1 ag 2, DRD3 agonist 0, D1 antagonist -4 and D1 potentiator 0.
`NCC12CC3CC(C1)CC(c1ccc(Cl)cc1)(C3)C2` gave D1 ag 38*, DRD3 antagonist -5, DRD3 agonist -1, D1 antagonist -11 and D1 potentiator -9.
`CN1CCN(C(=O)c2ccc3c(c2)N(Cc2c(F)cccc2Cl)C(=O)c2ccccc2S3)CC1` gave D1 ag 7, DRD3 agonist -18, D1 antagonist 7 and D1 potentiator 0.
CC(C)c1nc(NCC2CCCO2)c(C#N)c2c1COC(C)(C)C2 (centres undefined) was read as D1 ag 2, DRD3 antagonist 1, DRD3 agonist 1, D1 antagonist 7 and D1 potentiator -9.
`O=C(NC1CCN(Cc2ccccc2)CC1)c1cccc(Br)c1` gave D1 ag 5, DRD3 antagonist -85*, DRD3 agonist -44, D1 antagonist 0 and D1 potentiator -13.
`CCOC(=O)C1CCN(Cc2ccccn2)CC1` gave D1 ag -1, D1 antagonist 9 and D1 potentiator -2.
COCCn1c(SCC(=O)c2ccc(Cl)cc2)nnc1C(C)C was read as D1 ag 2, DRD3 antagonist -70*, DRD3 agonist -1, D1 antagonist 9 and D1 potentiator -3.
`S=C(Nc1cccc(Cl)c1Cl)NC1CCN(Cc2ccccc2)CC1` gave D1 ag 26, DRD3 antagonist -90*, DRD3 agonist -20, D1 antagonist -21 and D1 potentiator -14.
`O=[N+]([O-])c1cnc(Nc2ccccc2)nc1Nc1ccccc1` gave D1 ag 4, DRD3 antagonist -83*, DRD3 agonist 4, D1 antagonist -11 and D1 potentiator -5.
For O=C(NC1CCN(Cc2ccccc2)CC1)C1COc2ccccc2O1 (centres undefined) the results were D1 ag 3, DRD3 antagonist -78*, DRD3 agonist 1, D1 antagonist -15 and D1 potentiator -15.
For S=c1nc(-c2cccc(Cl)c2)[nH][nH]1 the results were D1 ag 0, DRD3 antagonist -55*, DRD3 agonist 6, D1 antagonist 17 and D1 potentiator -2.
CCn1nc(-c2ccccc2)c(-c2ccccc2)c(C(=O)Nc2ccccc2C(N)=O)c1=O was read as D1 ag 7, DRD3 agonist 1, D1 antagonist -42* and D1 potentiator 0.
`Cc1ccn2c(CNCCn3cccn3)c(C(=O)N3CCCCCC3)nc2c1` gave D1 ag 1, DRD3 antagonist -17, DRD3 agonist -8, D1 antagonist -1 and D1 potentiator 3.
CCCCN1C2CCCC1CC(NC(=O)c1cccc(Cl)c1)C2 (centres undefined) was read as D1 ag 1, DRD3 antagonist -1, DRD3 agonist -19, D1 antagonist -35* and D1 potentiator -3.
For COc1cc(OC)cc(-c2c(Sc3ccccc3)c3cc(-c4cnc(OC)nc4)ccc3n2C)c1 the results were DRD3 antagonist inconclusive and DRD3 agonist 40*.
O=C(c1cc2cc(F)ccc2[nH]1)N1CCc2ccccc2C1 was read as D1 ag -1, DRD3 antagonist -7, DRD3 agonist -2, D1 antagonist -19 and D1 potentiator -2.
Screening O=C(Cn1cc(CN(Cc2ccccc2)Cc2ccccc2)nn1)Nc1cc(C(F)(F)F)ccc1Cl returned D1 ag 6, D1 antagonist -21 and D1 potentiator -3.
Screening CCN1CCN(C(=S)c2ccc(O)cc2)CC1 returned D1 ag 1, DRD3 antagonist -1, DRD3 agonist -2, D1 antagonist 2 and D1 potentiator -1.
COc1cc(C(=O)NCCOc2ccccc2)c(Br)c(OC)c1OC was read as D1 ag 0, DRD3 antagonist -8, DRD3 agonist 0, D1 antagonist 0 and D1 potentiator -6.
For O=C(CSc1ccccc1)N1CCN(c2ccccc2)CC1 the results were D1 ag -1, DRD3 antagonist -13, DRD3 agonist 0, D1 antagonist -34* and D1 potentiator -5.
Screening CCC(=O)NC(=S)Nc1ccccc1OC returned D1 ag 1, DRD3 antagonist -20, DRD3 agonist -8, D1 antagonist -9 and D1 potentiator -5.
CCOC(=O)NC(=O)/C(C#N)=C/c1ccc(N(C)C)cc1 was read as D1 ag 31*, DRD3 antagonist 9, DRD3 agonist 3, D1 antagonist -26 and D1 potentiator -5.
Screening COc1ccc(NC(=O)N2CCN(S(=O)(=O)c3ccc(F)cc3)CC2)c(OC)c1 returned D1 ag 1, DRD3 antagonist -22, DRD3 agonist -11, D1 antagonist -11 and D1 potentiator 1.
Screening N#Cc1nc(Nc2cc(Cl)cc(Cl)c2)nc(NC2CCCC2)n1 returned D1 ag 1, D1 antagonist -21 and D1 potentiator -1.
For CCOCCNC(=O)c1ccccc1C(=O)NCCOCC the results were D1 ag 1, DRD3 antagonist 14, DRD3 agonist -4, D1 antagonist -8 and D1 potentiator -3.
`Cc1cc(C(=O)CSc2nncs2)c(C)n1-c1c(C)n(C)n(-c2ccccc2)c1=O` gave D1 ag 1, DRD3 antagonist -95*, DRD3 agonist 7, D1 antagonist 0 and D1 potentiator 0.
For CN(CC(=O)Nc1ccc(C#N)cc1)Cc1ccc(Cl)c(Cl)c1 the results were D1 ag 4, DRD3 antagonist 79, DRD3 agonist 3, D1 antagonist -4 and D1 potentiator -10.
`Cc1nc(NCc2ccc3c(c2)OCO3)c2oc3ccccc3c2n1` gave D1 ag 4, DRD3 antagonist 10, DRD3 agonist 8, D1 antagonist -6 and D1 potentiator -7.
